According to PubChem BioAssay (NCI):
The panel holds about 83,000 compounds, 20% with a hit somewhere; the sample as a whole holds those more often.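 48-hour exposure, single concentration, 96-well plates; percent growth endpoint where 0 means no net growth. Active: below 10.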 Unmarked numbers belong to inactive results. The source made the active and inactive calls.

tested on: MDA-MB-231 breast; experiment: NCI-60 one-dose screen, 48 h (100 = growth as untreated, 0 = no growth, -100 = all killed); details: 10 µM unless noted

For `COc1cc2cc(C(=O)N3C[C@@H](CCl)c4c3cc(OC(=O)N(CCC(=O)N3CCN(C)CC3)C3CCCCC3)c3ccccc43)[nH]c2c(OC)c1OC`, the growth was -61.4% (active).
In the case of `O=C(N/N=C/c1ccsc1)c1[nH]c2ccc(Br)cc2c1-c1ccccc1`, the growth is reported as -69.9% (active).
`O=C(NN1C(=O)/C(=C/C=C/c2ccc([N+](=O)[O-])o2)SC1=S)c1ccncc1` was tested, and the growth was -96.5% (active).
`CCOc1ccccc1[C@H]1C(C(=O)c2ccc(Cl)cc2)C2(N[C@@H]1c1ccccc1)C(=O)Nc1ccccc12` (stereo partly drawn) was tested, and the growth was 2.23% (active).
In the case of `COc1ccc(N=Nc2c(N)nn3c(N)c(C#N)c(-c4ccccc4)nc23)cc1`, the growth is reported as 9.1% (active).
In the case of `CN(C)c1nc(NCCNS(=O)(=O)c2ccc(C(=O)/C=C/c3ccccc3)cc2)nc(N2CCOCC2)n1`, the growth is reported as 7.26% (active).
For `O=C1CCC(N2C(=O)c3cccc(NCCCCCC(=O)N4CCN(c5ccc6nc7c(nc6c5C(F)(F)F)C(=O)c5ncccc5C7=O)CC4)c3C2=O)C(=O)N1` (stereo not drawn), the growth was -46.2% (active).
In the case of `Nc1cc(-c2c[nH]c3ccc(Br)cc23)nc2cc(-c3c[nH]c4ccccc34)nn12`, the growth is reported as -83.3% (active).

Point of comparison: `COc1cc(CNC(=O)C[C@H](C)CCC=C(C)C)ccc1OCc1cn(-c2ccc(Br)cc2)nn1`, growth 80.6%. Against it:
- Clc1ccc(Nc2nnc(-c3c[nH]c4ccccc34)o2)cc1 — lower, 65.1%
- Cc1ccc(S(=O)(=O)N(CCn2ccnc2[N+](=O)[O-])CCn2ccnc2[N+](=O)[O-])cc1 — higher, 104%
- Cc1ccc2nc(NC(=O)Nc3cccc(Cl)c3)sc2c1 — higher, 92%
- N/C(=N\c1nc2ccc([N+](=O)[O-])cc2s1)NC(=O)Nc1ccccc1Cl — lower, 15%
- COc1ccc(/C=C/C(=O)c2ccc(S(=O)(=O)NCCNc3nc(N(C)C)nc(N4CCOCC4)n3)cc2)cc1 — higher, 88.4%
- Nc1nnc(CS(=O)(=O)c2ccccc2)s1 — higher, 102%
- CS(=O)(=O)c1ccc(-n2nc(C(=O)NCc3ccccc3)cc2-c2ccc(Cl)cc2)cc1 — higher, 96.3%
- Cc1cccc(NCC(=O)N2CCN(c3ncnc4c3cnn4-c3ccccc3)CC2)c1 — lower, 65%
- CCCCCCCOc1ccc(S(=O)(=O)Nc2ccc(C)c(F)c2C(=O)O)cc1 — higher, 96%
- O=C(NNC(=O)c1ccc(OCc2nc3ccc(Cl)cc3[nH]2)cc1)Nc1ccc(Cl)c(C(F)(F)F)c1 — lower, 17.4%
- OC(c1ccccc1)(c1ccccc1)C1CCN(c2ccc3nnc(Cl)n3n2)CC1 — lower, 68%
- CCOC(=O)c1ccc(NC(=S)NC(=O)c2cccc(NC(=O)c3ccc(C)cc3)c2)cc1 — lower, 39.1%
- COC(=O)c1cccc(Oc2ccc(NC(=O)Nc3cc(C(F)(F)F)ccc3F)cc2)c1 — lower, 40%
- CCCn1c(NC(=O)c2cccc(C(N)=O)c2)nc2cc(CN3CCCCC3)ccc21 — higher, 142%
- COC(=O)c1c(C(=O)OC)c2c3ccccc3c3ccccc3n2c1C(=O)C(F)(F)F — higher, 81.6%
- O=C(Nc1ccc(S(=O)(=O)N2CCCCC2)cc1)C(Cl)Cl — higher, 109%
- O=C1Nc2ccccc2/C1=C/C(=O)c1cc2ccccc2oc1=O — higher, 97.6%
- C/C(=N\Nc1ccc(C(=O)O)cc1)c1cnn(-c2cc(=O)[nH]c3ccc(C)cc23)c1C — higher, 91.1%
- COc1ccc(-n2c(NC(=O)N3CCN(C)CC3)c(C#N)c3ccccc32)cc1 — lower, 29.6%
- O=C(CSc1nc2sc3c(c2c(=O)n1-c1ccc(Cl)cc1)CCCC3)NNC(=O)c1ccc(Br)cc1 — lower, 25.6%
- COc1ccc2[nH]c(O)c(N=NC(=O)c3ccc4nc(-c5ccc(Cl)cc5)[nH]c4c3)c2c1 — lower, 23.9%
- COc1cc(/C=N/NC(=O)c2ccc(OCc3nc4ccc(C)cc4[nH]3)cc2)cc(OC)c1OC — higher, 87.8%
- CC(C)(C)C(=O)C1CC(C#N)=C2C=Cc3c(ccc4ccccc34)N21 (stereo not drawn) — higher, 80.7%
- COc1cc(NC(=O)C(C)C)ccc1C(=O)NC(=S)Nc1ccc(S(N)(=O)=O)cc1 — higher, 93.1%
- COc1c2c(c(Br)c3c1C(CCc1ccccc1)N(C)CC3)OCO2 (stereo not drawn) — lower, 39.9%
- COc1ccc(CCC2NCCc3c(Br)c4c(c(OC)c32)OCO4)cc1 (stereo not drawn) — lower, 10.9%
- O=CNc1ccc(-n2cnc3cc(-c4ccc(O)cc4)ccc32)cc1 — higher, 108%
- N#CCc1nnc(NC(=O)c2ccc(-n3c(=O)[nH]c4ccccc4c3=O)cc2)s1 — higher, 95.5%
- FC(F)(F)c1cc2c(Cl)ncnc2n1CCN1CCOCC1 — lower, 56.4%
